Measured values reported in PubChem BioAssay AID2763 (National Center for Advancing Translational Sciences (NCATS), 2010).
Records with an inconclusive call do not appear. Active and inactive are the calls of the source. Calls come from the whole dose curve; as a rule, active = well fitted inhibition curve with a large enough effect; inconclusive = small, poorly fitted or top-dose-only effect, or effect the other way; inactive = no such curve, though single readings can be large or run the other way.

Assay: Concentration response confirmation VP16 counterscreen for inhibitors of ROR gamma transcriptional activity; note: nearly all actives have a fitted effect of over 70% in size
Details: Drosophila S2 Gal4-VP16 UAS-luciferase, luminescence, 20 h; series mostly up to 46.1 µM
Description: NIH Molecular Libraries Probe Production Network [MLPCN] NIH Chemical Genomics Center [NCGC] MLPCN Grant: R03 DA026211-01 Assay Provider: Dan Littman, New York University Assay Overview: The retinoic acid-related orphan receptor (ROR) gamma is a transcription factor that has a central role in the differentiation of Th17 cells, a subset of T helper cells that secrete the inflammatory cytokines IL-17, IL-17F, and IL-22. Th17 cells have been implicated in graft versus host disease, autoimmune disease and asthma. ROR gamma is induced in naive T helper cells in the presence of TGF-beta combined with IL-6, IL-21, or IL-23, and thereafter directs the expression of the Th17 lineage cytokines. To identify nonspecific inhibitors, a Drosophila Schneider cell line was stably transfected with two vectors: a gene expressing a fusion of the Gal4 DNA binding domain and the transactivation domain of the viral transcription factor VP16, under the control of the metallothionine promoter and a Photinus luciferase reporter regulated by the Gal4 binding site enhancer, UAS. […] Small molecule inhibitors that inhibit components common to the RORgt and VP16 assays, such as the Gal4 DNA binding domain or the UAS luciferase reporter, will be active in both assays and thus scored as nonspecific.
Assay Protocol Summary: For screening, 600 cells in 4 uL/well were dispensed into white solid 1536-well plates (Grenier) using a solenoid-based dispenser. Following transfer of 23 nL compound or DMSO vehicle by a pin tool, the plates were incubated 1 hr at ambient temperature, and 1 uL/well copper sulfate (700 uM final concentration) was added. The plates were centrifuged 15 s at 1000 RPM and incubated 20 hr at ambient temperature. After addition of 1.5 uL Photinus luciferase detection reagent, the plates were incubated 10 min at ambient temperature and then read by an ViewLux (Perkin Elmer) to detect luminescence.
Potency is the fitted concentration of half-maximal effect.

SMILES	Potency
O=C(Nc1ncc(Cc2ccccc2)s1)C1=NCCN1	19.9 µM (active)
CCCCNS(=O)(=O)c1ccc(OCC(=O)N2CCN(Cc3ccc4c(c3)OCO4)CC2)cc1	22.3 µM (active)
CCCNS(=O)(=O)c1ccc(OCC(=O)N2CCN(Cc3ccc4c(c3)OCO4)CC2)cc1	25 µM (active)
COc1cc(C(=O)N/N=C/C23CC[C@@H](O)CC2(O)CC[C@@H]2[C@@H]3CCC3(C)C(C4=CC(=O)OC4)CCC23O)ccc1O (stereo partly drawn)	inactive
OC(COCc1ccc(Cl)cc1)CN1CC=C(c2ccccc2)CC1 (stereo not drawn)	inactive
O=C(c1ccco1)c1cn(Cc2ccccc2Cl)c2ccccc12	inactive
Cn1ncnc2c(=O)n(C)c(=O)nc1-2	0.445 µM (active)
Cc1cc(S(=O)(=O)NC(C)C)ccc1OCC(=O)N1CCN(Cc2ccc3c(c2)OCO3)CC1	11.2 µM (active)
